# Reference: the supplement of paper PMC4022240
# ± gives the standard deviation.
# T1: HaloTag-ATRX ADD domain (163-292)
# T1 chain: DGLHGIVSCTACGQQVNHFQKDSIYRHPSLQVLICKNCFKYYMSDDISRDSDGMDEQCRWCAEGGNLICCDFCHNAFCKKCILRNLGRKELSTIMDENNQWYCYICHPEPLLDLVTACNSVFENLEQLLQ
# Columns and labels:
# Assay in all cases: peptide microarray binding signal (635 nm), min-max normalized on array (fraction of array maximum); higher = stronger binding
# Details in all cases: peptide region: H3 1-13
# [1] = target: T1, HaloTag-ATRX ADD domain (163-292)
# Experimental: (§1)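 Histone 13-mer peptides were synthesized as cellulose conjugates with a C-terminal 20-atom PEG linker and printed in triplicate on nitrocellulose. The sequence given is the unmodified backbone; PTMs (Kme1/2/3, Kac, Sph/Tph, Rme/Rme2a/Rme2s, Rcit) are listed in the label and the 'peptide modifications' condition. Slides were probed at 4 °C for 1 h with biotin-labelled (HQ)5-HaloTag reader fusions (ATRX-ADD, ING2-PHD) then streptavidin-Alexa647, or with rabbit histone antibodies then anti-rabbit Alexa647. The mean 635 nm signal of the triplicate spots was scaled 0-1 between the lowest and highest values on each array.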
# [2] = target: HaloTag-ING2 PHD (mouse Ing2 200-280)
# Experimental: as §1
# [3] = target: anti-H3K4me3 antibody ab8580
# Experimental: as §1
# [4] = target: anti-H3K9me3 antibody ab8898
# Experimental: as §1
# [5] = peptide modifications: H3K4me1 H3K9me3, binder concentration: 1:2,000 dilution
# [6] = peptide modifications: H3K4me1 H3K9me3, binder concentration: 1:10,000 dilution
# [7] = peptide modifications: H3K9ac, binder concentration: 1:2,000 dilution
# [8] = peptide modifications: H3K9ac, binder concentration: 1:10,000 dilution
# [9] = peptide modifications: H3K9me1 H3S10ph, binder concentration: 1:2,000 dilution
# [10] = peptide modifications: H3K9me1 H3S10ph, binder concentration: 1:10,000 dilution
# [11] = peptide modifications: H3K4me2 H3K9me2, binder concentration: 1:2,000 dilution
# [12] = peptide modifications: H3K4me2 H3K9me2, binder concentration: 1:10,000 dilution
# [13] = peptide modifications: H3K4me2 H3K9ac, binder concentration: 1:2,000 dilution
# [14] = peptide modifications: H3K4me2 H3K9ac, binder concentration: 1:10,000 dilution
# [15] = peptide modifications: H3K4me2 H3K9me3, binder concentration: 1:2,000 dilution
# [16] = peptide modifications: H3K4me2 H3K9me3, binder concentration: 1:10,000 dilution
# [17] = peptide modifications: H3K9me2, binder concentration: 1:2,000 dilution
# [18] = peptide modifications: H3K9me2, binder concentration: 1:10,000 dilution
# [19] = peptide modifications: H3K4me1 H3K9me2, binder concentration: 1:2,000 dilution
# [20] = peptide modifications: H3K4me1 H3K9me2, binder concentration: 1:10,000 dilution
# [21] = peptide modifications: H3K9ac H3S10ph, binder concentration: 1:2,000 dilution
# [22] = peptide modifications: H3K4me2 H3T6ph, binder concentration: 1:2,000 dilution
# [23] = peptide modifications: H3K4me2 H3T6ph, binder concentration: 1:10,000 dilution
binder,measurement,setting,value
ARTKQTARKSTGG [H3 1-13 A R T Kme Q T A R Kme3 S T G G],peptide microarray binding signal,"[1]; peptide modifications: H3K4me1 H3K9me3, binder concentration: 50 nM",0.253 ± 0.034
same,peptide microarray binding signal,"[1]; peptide modifications: H3K4me1 H3K9me3, binder concentration: 500 nM",0.336 ± 0.03
same,peptide microarray binding signal,"[2]; peptide modifications: H3K4me1 H3K9me3, binder concentration: 10 nM",0.335 ± 0.065
same,peptide microarray binding signal,"[2]; peptide modifications: H3K4me1 H3K9me3, binder concentration: 100 nM",0.547 ± 0.039
same,peptide microarray binding signal,[3]; [5],0.243 ± 0.018
same,peptide microarray binding signal,[3]; [6],0.101 ± 0.049
same,peptide microarray binding signal,[4]; [5],0.4 ± 0.096
same,peptide microarray binding signal,[4]; [6],0.275 ± 0.034
ARTKQTARKSTGG [H3 1-13 A R T K Q T A R Kac S T G G],peptide microarray binding signal,"[1]; peptide modifications: H3K9ac, binder concentration: 50 nM",0.0143 ± 0.00037
same,peptide microarray binding signal,"[1]; peptide modifications: H3K9ac, binder concentration: 500 nM",0.0461 ± 0.0053
same,peptide microarray binding signal,"[2]; peptide modifications: H3K9ac, binder concentration: 10 nM",0.0431 ± 0.012
same,peptide microarray binding signal,"[2]; peptide modifications: H3K9ac, binder concentration: 100 nM",0.0776 ± 0.0087
same,peptide microarray binding signal,[3]; [7],0.00276 ± 0.00088
same,peptide microarray binding signal,[3]; [8],0.00171 ± 7.1e-05
same,peptide microarray binding signal,[4]; [7],0.00554 ± 0.00013
same,peptide microarray binding signal,[4]; [8],0.00185 ± 0.00011
ARTKQTARKSTGG [H3 1-13 A R T K Q T A R Kme Sph T G G],peptide microarray binding signal,"[1]; peptide modifications: H3K9me1 H3S10ph, binder concentration: 50 nM",0.01 ± 0.00047
same,peptide microarray binding signal,"[1]; peptide modifications: H3K9me1 H3S10ph, binder concentration: 500 nM",0.0275 ± 0.00045
same,peptide microarray binding signal,"[2]; peptide modifications: H3K9me1 H3S10ph, binder concentration: 10 nM",0.00961 ± 0.00044
same,peptide microarray binding signal,"[2]; peptide modifications: H3K9me1 H3S10ph, binder concentration: 100 nM",0.02 ± 0.0008
same,peptide microarray binding signal,[3]; [9],0.000831 ± 3.9e-05
same,peptide microarray binding signal,[3]; [10],0.000171 ± 5.1e-06
same,peptide microarray binding signal,[4]; [9],0.00233 ± 0.00015
same,peptide microarray binding signal,[4]; [10],0.00138 ± 2.7e-05
ARTKQTARKSTGG [H3 1-13 A R T Kme2 Q T A R Kme2 S T G G],peptide microarray binding signal,"[1]; peptide modifications: H3K4me2 H3K9me2, binder concentration: 50 nM",0.0279 ± 0.0029
same,peptide microarray binding signal,"[1]; peptide modifications: H3K4me2 H3K9me2, binder concentration: 500 nM",0.0628 ± 0.0034
same,peptide microarray binding signal,"[2]; peptide modifications: H3K4me2 H3K9me2, binder concentration: 10 nM",0.766 ± 0.063
same,peptide microarray binding signal,"[2]; peptide modifications: H3K4me2 H3K9me2, binder concentration: 100 nM",0.786 ± 0.077
same,peptide microarray binding signal,[3]; [11],0.408 ± 0.12
same,peptide microarray binding signal,[3]; [12],0.343 ± 0.15
same,peptide microarray binding signal,[4]; [11],0.0325 ± 0.0041
same,peptide microarray binding signal,[4]; [12],0.0104 ± 0.00076
ARTKQTARKSTGG [H3 1-13 A R T Kme2 Q T A R Kac S T G G],peptide microarray binding signal,"[1]; peptide modifications: H3K4me2 H3K9ac, binder concentration: 50 nM",0.0115 ± 0.00036
same,peptide microarray binding signal,"[1]; peptide modifications: H3K4me2 H3K9ac, binder concentration: 500 nM",0.0237 ± 0.0019
same,peptide microarray binding signal,"[2]; peptide modifications: H3K4me2 H3K9ac, binder concentration: 10 nM",0.954 ± 0.21
same,peptide microarray binding signal,"[2]; peptide modifications: H3K4me2 H3K9ac, binder concentration: 100 nM",0.716 ± 0.27
same,peptide microarray binding signal,[3]; [13],0.298 ± 0.09
same,peptide microarray binding signal,[3]; [14],0.293 ± 0.1
same,peptide microarray binding signal,[4]; [13],0.00778 ± 0.00063
same,peptide microarray binding signal,[4]; [14],0.00824 ± 0.00044
ARTKQTARKSTGG [H3 1-13 A R T Kme2 Q T A R Kme3 S T G G],peptide microarray binding signal,"[1]; peptide modifications: H3K4me2 H3K9me3, binder concentration: 50 nM",0.133 ± 0.011
same,peptide microarray binding signal,"[1]; peptide modifications: H3K4me2 H3K9me3, binder concentration: 500 nM",0.21 ± 0.019
same,peptide microarray binding signal,"[2]; peptide modifications: H3K4me2 H3K9me3, binder concentration: 10 nM",1 ± 0.17
same,peptide microarray binding signal,"[2]; peptide modifications: H3K4me2 H3K9me3, binder concentration: 100 nM",1 ± 0.088
same,peptide microarray binding signal,[3]; [15],0.491 ± 0.058
same,peptide microarray binding signal,[3]; [16],0.325 ± 0.12
same,peptide microarray binding signal,[4]; [15],0.429 ± 0.054
same,peptide microarray binding signal,[4]; [16],0.369 ± 0.044
ARTKQTARKSTGG [H3 1-13 A R T K Q T A R Kme2 S T G G],peptide microarray binding signal,"[1]; peptide modifications: H3K9me2, binder concentration: 50 nM",0.0139 ± 0.0015
same,peptide microarray binding signal,"[1]; peptide modifications: H3K9me2, binder concentration: 500 nM",0.0282 ± 0.0022
same,peptide microarray binding signal,"[2]; peptide modifications: H3K9me2, binder concentration: 10 nM",0.00668 ± 0.00014
same,peptide microarray binding signal,"[2]; peptide modifications: H3K9me2, binder concentration: 100 nM",0.00935 ± 0.00046
same,peptide microarray binding signal,[3]; [17],0.00104 ± 0.0001
same,peptide microarray binding signal,[3]; [18],0.000571 ± 1.1e-05
same,peptide microarray binding signal,[4]; [17],0.00128 ± 6.2e-05
same,peptide microarray binding signal,[4]; [18],0.000923 ± 9.6e-06
ARTKQTARKSTGG [H3 1-13 A R T Kme Q T A R Kme2 S T G G],peptide microarray binding signal,"[1]; peptide modifications: H3K4me1 H3K9me2, binder concentration: 500 nM",0.0151 ± 0.00042
same,peptide microarray binding signal,"[2]; peptide modifications: H3K4me1 H3K9me2, binder concentration: 10 nM",0.155 ± 0.014
same,peptide microarray binding signal,"[2]; peptide modifications: H3K4me1 H3K9me2, binder concentration: 100 nM",0.182 ± 0.062
same,peptide microarray binding signal,[3]; [19],0.0488 ± 0.0073
same,peptide microarray binding signal,[3]; [20],0.0289 ± 0.0056
same,peptide microarray binding signal,[4]; [19],0.00408 ± 0.00035
same,peptide microarray binding signal,[4]; [20],0.00409 ± 0.00034
ARTKQTARKSTGG [H3 1-13 A R T K Q T A R Kac Sph T G G],peptide microarray binding signal,"[1]; peptide modifications: H3K9ac H3S10ph, binder concentration: 500 nM",0.0136 ± 0.00075
same,peptide microarray binding signal,"[2]; peptide modifications: H3K9ac H3S10ph, binder concentration: 100 nM",0.0173 ± 0.0011
same,peptide microarray binding signal,[3]; [21],0.000925 ± 2.1e-05
same,peptide microarray binding signal,[4]; [21],0.00113 ± 0.00013
ARTKQTARKSTGG [H3 1-13 A R T Kme2 Q Tph A R K S T G G],peptide microarray binding signal,"[1]; peptide modifications: H3K4me2 H3T6ph, binder concentration: 50 nM",0.00636 ± 7.4e-05
same,peptide microarray binding signal,"[1]; peptide modifications: H3K4me2 H3T6ph, binder concentration: 500 nM",0.0142 ± 0.0017
same,peptide microarray binding signal,"[2]; peptide modifications: H3K4me2 H3T6ph, binder concentration: 10 nM",0.139 ± 0.025
same,peptide microarray binding signal,"[2]; peptide modifications: H3K4me2 H3T6ph, binder concentration: 100 nM",0.385 ± 0.012
same,peptide microarray binding signal,[3]; [22],0.0372 ± 0.011
same,peptide microarray binding signal,[3]; [23],0.0131 ± 0.0018
same,peptide microarray binding signal,[4]; [22],0.00426 ± 0.0013
same,peptide microarray binding signal,[4]; [23],0.00271 ± 0.00042
